Source: PubChem BioAssay (several laboratories)
CHT block: inhibits the human high affinity choline transporter; Q9GZV3; CHT-expressing cells, membrane potential dye, choline response; hits give low values; B-score at 10 µM; actives 0.86% (n = 310,000); AID 488975;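 active = B-score over 3 SD under the library average, and starting fluorescence ratio not unusually high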;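 also: choline stimulus applied at its EC90 after an EC20 pre-addition; B-score computed on integrated fluorescence ratio after choline addition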
Target sequence (Q9GZV3 whole entry, looked up): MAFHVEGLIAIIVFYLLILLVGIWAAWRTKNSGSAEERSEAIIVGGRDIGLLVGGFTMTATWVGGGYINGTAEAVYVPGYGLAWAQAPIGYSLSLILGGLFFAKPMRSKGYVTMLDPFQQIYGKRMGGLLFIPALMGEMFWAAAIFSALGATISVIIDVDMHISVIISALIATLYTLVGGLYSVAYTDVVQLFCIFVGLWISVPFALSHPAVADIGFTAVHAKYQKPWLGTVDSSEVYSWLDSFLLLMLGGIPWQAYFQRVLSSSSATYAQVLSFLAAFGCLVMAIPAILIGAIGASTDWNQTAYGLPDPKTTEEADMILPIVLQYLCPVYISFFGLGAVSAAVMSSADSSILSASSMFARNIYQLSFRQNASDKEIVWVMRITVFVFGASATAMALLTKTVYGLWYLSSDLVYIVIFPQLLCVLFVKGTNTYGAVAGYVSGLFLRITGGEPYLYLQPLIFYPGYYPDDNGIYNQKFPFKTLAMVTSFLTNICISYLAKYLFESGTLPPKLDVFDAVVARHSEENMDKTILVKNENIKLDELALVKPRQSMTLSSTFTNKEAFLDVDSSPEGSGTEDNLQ
HIF act: HIF pathway transcriptional activation; U2OS HRE-luciferase reporter, luminescence; normalized: DMSO 0%, desferrioxamine 100%; activation, % at 7.5 µM (by protocol); actives 0.32% (n = 300,000); AID 1910;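 active = mean activation of at least 10% of the iron chelator positive control signal, with at least half of replicates also reaching 10%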
Platelet DG rel: platelet dense granule release activity. human platelet-rich plasma, SFLLRN dense granule ATP release, luminescence. inhibition, %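 (compounds screened at 7.5 µM in platelet-rich plasma)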. actives 0.22% (n = 300,000). AID 1663;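 active = mean replicate score, as percent of positive control, at or above 50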
AI-2 QS modul: modulators of Vibrio harveyi AI-2 quorum sensing system; Vibrio harveyi JMH597 AI-2 luminescence/OD600 ratio, 9 h; hits give low values; strain lacks LuxN and CqsS sensors; 0 = neutral-control median; activity change, % at 7.5 µM; actives 0.4% (n = 300,000); AID 2094; in the data active = activity change below about -75%, passing the limit was not always enough;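 also: luminescence divided by OD600 gain over 9 h not by final OD600 alone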
CHT PAM: human CHT allosteric activation | B-score at 10 µM | Q9GZV3 | CHT-expressing cells, membrane potential dye, choline EC20; hits give high values; LV-AA mutant CHT in HEK293 cells | actives 0.49% (n = 310,000);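 active = initial fluorescence not abnormally high and integrated response B-score, plate-corrected, over 3 SD above library mean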
VLA-4 inh: inhibition in a human VLA-4 binding assay; P13612; VLA-4 expressing cells, ligand binding flow cytometry; inhibition, % (about 7 µM as worked out from the volumes in the protocol); actives 0.2% (n = 330,000); in the data active = inhibition above about 50%
CHT inh conf: human CHT inhibition, confirmatory screen | CHT activity remaining % of control (hits give low values), % at 10 µM | AID 493221 | shares compounds with CHT block | CHT-expressing cells, choline membrane potential dye; LV-to-AA substituted CHT, HEK293 cells | actives 70% (n = 2,400);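 active = choline transporter activity left, mean of duplicates at 10 µM, below buffer-only control mean minus 3 SD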;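 also: depolarization triggered by choline at its EC90 following an EC20 pre-addition; 0% = hemicholinium-3 full block and 100% = buffer-only control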
HEK293 CHT ctr: counter-screen for CHT inhibitors: effect in parental HEK293 cells; shares compounds with CHT block; membrane potential dye, choline response; active = decrease or increase beyond buffer ±3SD; membrane potential ratio readout (active if shifted either direction beyond buffer ±3SD; no single direction) at 10 µM; actives 4% (n = 2,400);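 also: parental cells lack the transporter so any hit is non-specific; ratio is peak minus trough fluorescence over baseline after EC90 choline challenge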
* = called active by the depositor; i = inactive; x = not tested or not shown. An excerpt weighted towards active compounds, which were near 2.2% of everything screened.

SMILES	CHT block	HIF act	Platelet DG rel	AI-2 QS modul	CHT PAM	VLA-4 inh	CHT inh conf	HEK293 CHT ctr
COc1c2ccc(OCC/C(C)=C/C(=O)C=C(C)C)cc2nc2occc12	x	x	x	x	x	-16	x	x
Cc1nnc(SCc2cnc(-c3ccc(C(C)C)cc3)s2)n1C	-12*	x	x	x	i	14	49%*	i
CN(C)S(=O)(=O)c1ccc(Cl)c(NC(=O)COC(=O)c2cc(-c3ccccc3)nc3ccccc23)c1	i	0	-52	-11	i	9	x	x
Cc1ccc(S(=O)(=O)N2CC[C@@H]2C(=O)O)cc1	i	0	-11	15	i	20	x	x
CCn1cc(CCC(=O)NCCN2CCOCC2)c2ccccc21	i	2	-6	12	i	16	x	x
COc1ccccc1NC(=O)c1ccc(-c2ccc(Br)cc2)o1	i	4	8	22	i	29	x	x
O=CN/C=C/c1cc(O)ccc1O	-7.4*	x	x	x	i	5	48%*	i
COc1ccc(NC(=O)C2CCN(C(=O)c3cccs3)CC2)c(OC)c1	i	0	3	9	i	6	x	x
Fc1ccc(CN2CCN(c3ncnc4scc(-c5ccc(F)cc5)c34)CC2)cc1	i	-3	-11	28	i	19	x	x
Cc1cccc(-c2nc(CN3CCCC(C(=O)NC4CCCC4)C3)c(C)o2)c1 (centres undefined)	-5.1*	0	1	9	i	-1	i	i
CCS(=O)(=O)C1=NSC2=NC(=O)/C(=C\c3ccc(OS(=O)(=O)c4ccccc4)c(OC)c3)C(=N)N21	-5.3*	0	-8	14	i	12	48%*	i
C=CCc1ccc(O)c(-c2ccc(O)c(CC=C)c2)c1	-7*	0	-3	34	i	18	62%*	i
COC(=O)c1ccc2c(=O)n(CCN3CCOCC3)c(SCC(=O)Nc3ccc(OC)cc3OC)nc2c1	i	-1	22	13	i	4	x	x
[O-][n+]1c2ccccc2cc2ccccc21	i	2	3	15	i	-5	x	x
O=C(Nc1cc(S(=O)(=O)N2CCCCC2)ccc1O)c1ccccc1NS(=O)(=O)c1ccc(F)cc1	-5.4*	1	25	32	i	31	27%*	i
Cc1c(CN(C)C(=O)CSc2nc(-c3ccco3)cc(C(F)(F)F)n2)cnn1C	-7*	0	-35	1	i	29	69%*	-8.6*
O=C(Nc1cccc(C(F)(F)F)c1)c1csc(-c2ccncc2)n1	i	1	-4	-2	i	2	x	x
O=C(CSc1nc(-c2ccccc2)cc(C(F)(F)F)n1)N1CCOCC1	-5.8*	0	-1	2	i	1	i	i
CC1CCCC(NC(=O)CCNC(=O)c2ccccc2Cl)C1C (centres undefined)	i	0	-12	21	i	-2	x	x
CCOC(=O)C1=C(CC)OC(N)=C(C#N)C1c1cc(OC)ccc1OC (centres undefined)	-13*	0	3	30	i	0	i	i
CCCNC(=O)c1ccccc1NC(=O)c1ccc2c(c1)NC(=O)C(C)S2 (centres undefined)	-5.9*	2	3	4	i	-3	65%*	i
CCc1cc2c(=O)n(CC)c(SC(C)C(=O)Nc3c(C)n(C)n(-c4ccccc4)c3=O)nc2s1 (centres undefined)	-5.6*	0	-3	15	i	10	i	i
CCN1CCN(C(=O)c2ccc3nc(-c4ccccc4)c(-c4ccccc4)nc3c2)CC1	-7*	-1	-6	16	i	9	22%*	i
CCCCOc1cccc(C(=O)NNC(=S)NC2CCCCC2)c1	-8.8*	0	9	22	i	3	69%*	i
CCn1cc(/C=C(\NC(=O)c2ccccc2F)C(=O)N2CCOCC2)c2ccccc21	-5.1*	0	0	5	i	14	46%*	i
SMILES	CHT block	HIF act	Platelet DG rel	AI-2 QS modul	CHT PAM	VLA-4 inh	CHT inh conf	HEK293 CHT ctr
O=C(Oc1cccc(F)c1)c1ccc2c(=O)n3c(nc2c1)CCC3	i	0	-5	-5	i	3	x	x
Cc1ccccc1C(=O)NNC(=S)NC(=O)c1ccccc1	-8.4*	0	-5	2	i	6	47%*	i
O=C(N/C(=C\c1ccc(Br)cc1)C(=O)N1CCOCC1)c1ccccc1Cl	-5.6*	0	-1	7	i	17	i	i
N#C/C(=N\Nc1cccc(C(F)(F)F)c1)C(=O)c1ccsc1	-10*	2	1	2	i	-5	35%*	i
Cc1ccc(C2(C)NC(=O)N(CC(=O)NNC(=O)c3ccoc3C)C2=O)cc1 (centres undefined)	i	0	-1	-41	i	11	x	x
FC(F)(F)c1nnc(Nc2ccc(Cl)cc2)s1	i	1	1	20	i	3	x	x
COC(=O)C(C)Sc1nc2c(c(=O)[nH]c(=O)n2C)n1CCC(C)C (centres undefined)	-5.1*	0	8	39	i	-1	40%*	i
COc1cc2c(cc1OC)C(c1cccs1)N(C(=O)c1ccncc1)CC2 (centres undefined)	i	1	3	19	i	-15	x	x
CC(=O)c1ccc(N2CCN(S(=O)(=O)c3ccc(-c4cc(C)no4)s3)CC2)cc1	i	1	-3	12	i	27	x	x
CC(C)c1cc(C(=O)NNC(=S)NC2CCCCC2)cs1	-5.6*	1	6	-16	i	-2	66%*	i
O=C(O)c1ccc(S(=O)(=O)N2CCCc3ccccc32)cc1	i	-34	-19	-16	i	1	x	x
O=S(=O)(c1cccc(C(F)(F)F)c1)N1CCN(CC(O)COCc2ccccc2)CC1 (centres undefined)	x	x	x	x	x	-3	x	x
O=c1oc2ccccc2c(Cl)c1CN1CCCCC1	-6.9*	0	-5	9	i	9	31%*	i
Cc1ccccc1NC(=O)Cn1c(=O)oc2ccccc21	i	-1	-5	9	i	16	x	x
O=C(Nc1ccc(Br)cc1Cl)Nn1cnnc1	-5*	0	4	13	i	26	65%*	i
CC1CCCC(NC(=O)COC(=O)COc2cccc(F)c2)C1C (centres undefined)	x	x	x	x	x	-5	x	x
CCCNc1c(NS(=O)(=O)c2cccs2)c(=O)oc2ccccc12	i	0	-6	16	i	16	x	x
O=C(c1ccccc1)c1coc2c1C(=O)c1ccccc1C2=O	i	2	0	17	i	13	x	x
